Compounds without any hit were thinned out: in the full panel of roughly 83,000, 20% have a hit.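 Activity criterion: percent growth below 10, measured after cells in 96-well plates were exposed to a single compound concentration for 48 hours.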 A number with no mark means an inactive call. Activity calls are given as the source filed them.

In the first experiment the test system is HT29 colon. In words: NCI-60 one-dose screen, 48 h (100 = growth as untreated, 0 = no growth, -100 = all killed). Conditions: 10 µM unless noted.
Take `O=C(NN1C(=O)/C(=C/C=C/c2ccc([N+](=O)[O-])o2)SC1=S)c1ccc(Cl)cc1`: the growth is -76.4% (active).
In the case of `COCOc1ccc2c(=O)c(C)c(C(=O)N[C@@H](Cc3ccccc3)C(O)C(=O)NCCc3ccc(OC)cc3)oc2c1` (stereo partly drawn), the growth was 113%.
The same measure, in the same setting: the value for `C#CCOc1cc(N(CC)CC)ccc1C(C(=O)NC(C)(C)C)N(C(=O)C1CCc2cc(F)ccc2O1)c1ccc(Br)cc1` (stereo not drawn) was 77.3%; that for `Cc1cc2nc3c4ccccc4n(CC4=NCCN4)c3nc2cc1C` was -74.3% (active).
Same read-out and setting: next, `Cn1cc(-c2nc(N)nnc2-c2c[nH]c3ccc(F)cc23)c2cccnc21`: 44.5%; `COc1ccc(N2N=C(c3ccc4c(c3)OCO4)CC2c2cccc(NC(=O)CCNS(=O)(=O)c3ccc(Cl)cc3)c2)cc1` (stereo not drawn): 17.1%.
On the same count and under the same terms, the value for `Cc1nc(Nc2ccccn2)sc1C(=O)CC(SCC(=O)Nc1ccc(Cl)cc1)c1ccccc1F` (stereo not drawn) was -28.4% (active); that for `Cc1cccc(-c2nc(Nc3ccc(C)c(S(N)(=O)=O)c3)c3ccccc3n2)c1` was 18%; that for `CN(C)CCn1c2ccccc2c2nc3cc(C(F)(F)F)ccc3nc21` was 27.6%.
As for `S=C(Nc1ccccc1)Nc1ccc(OCc2nc3ccccc3[nH]2)cc1`, the growth was 25.4%.

In another experiment the test system is SNB-75 CNS. Described as above. Particulars: 10 µM unless noted.
In the case of `O=C1NC(=O)c2c1c1c3cc(Br)ccc3[nH]c1c1oc3ccc(F)cc3c21`, the growth is -11.6% (active).
Consider `C#CCOc1ccc(/C=N/Nc2nc(-c3ccc(F)cc3)cs2)cc1OC`, for which the growth was 81.8%.
For the molecule `O=C1NC(=O)/C(=C/c2ccccc2OCc2cc3ccccc3nc2Cl)S1`, the growth was 46.9%.
Same read-out and setting: next, `Cc1ccc(NCC(=O)Cn2cc(COc3ccc(C=Nc4cnc5ccccc5c4)cc3)nn2)cc1`: 111%.
For the molecule `C/C(=N\N=C1/C(=O)Nc2ccccc21)c1ccc2c(c1)Nc1ccccc1S2`, the growth is 44%.
On the same count and under the same terms, next, `C/C(=N\N=C1/C(=O)Nc2ccc(Cl)cc21)c1ccc2c(c1)Nc1ccccc1S2`: 8.6% (active); `CCN(CC)c1ccnc(CNCCSC(c2ccccc2)(c2ccccc2)c2ccc(C)cc2)c1`: -51.2% (active); `Cc1cc2c(cc1Cl)C(=O)/C(=C/c1ccccc1)O2`: 52.5%.
Same read-out and setting: next, `COc1ccc(C(=O)/C=C/c2ccc(OCc3ccc(F)cc3)c(OC)c2)cc1OC`: -15% (active); `COc1cc(OC)c2c3nc4cc(C)c(C)cc4nc3n(CCN(C)C)c2c1`: 78.3%.
The same measure, in the same setting: the value for `N=C1N=C(SCc2nc3ccccc3[nH]2)NC(=O)/C1=C/c1ccc(Cl)cc1` was 106%; that for `COc1ccc(C2CC(c3ccc(S(=O)(=O)NCCNc4nc(Nc5ccc(F)cc5)nc(N(C)C)n4)cc3)=Nc3c(N)nc(N)nc3N2)cc1` (stereo not drawn) was 92.7%.
Take `O=C(Cn1nc(-c2ccccc2)ccc1=O)N/N=C/c1ccc(N2CCOCC2)cc1`: the growth is 96.4%.
On the same count and under the same terms, the value for `CC1(C)CC[C@]2(C(=O)O)CC[C@]3(C)C(=CCC4[C@@]5(C)C[C@@H](O)[C@@H]6OC(c7cccc(Br)c7)OC[C@@]6(C)C5CC[C@]43C)C2C1` (stereo partly drawn) was 85.1%; that for `COc1ccc(C(=O)/C=C/c2ccc(OCc3ccccc3)c(OC)c2)cc1OC` was -15.9% (active).
The same measure, in the same setting: next, `O=C(N=Nc1c(O)[nH]c2ccc([N+](=O)[O-])cc12)c1ccc2nc(-c3ccccc3)[nH]c2c1`: 95.7%.
Still for that read-out and setting: next, `C/C(=N\N=C\c1cc([N+](=O)[O-])ccc1Cl)c1ccc2c(c1)Nc1ccccc1S2`: 5.46% (active).
Take `C=C1CCC2C3(C)COC(c4ccc(F)cc4)OC3CCC2(C)C1C/C=C1/C(=O)OCC1O` (stereo not drawn): the growth was -21.6% (active).
Still for that read-out and setting: next, `CCCSc1nc(NCCc2c[nH]c3ccccc23)c(C#N)c(-c2ccc(OC)cc2)n1`: 78.9%; `N/C(=N\c1nc2ccccc2s1)NC(=O)Nc1ccccc1Br`: -33.3% (active); `O=C(Cn1c2c(sc1=O)[C@H]1[C@@H](O)[C@@H](O)[C@H](O)[C@@H]1CS2)N1CCOCC1`: 82.3%.
Regarding `COC(=O)/C=C/c1cccc2c1C(=O)NC(C)(c1cc3ccccc3oc1=O)N2` (stereo not drawn), the growth was 41.6%.
The same measure, in the same setting: next, `Brc1ccc(-c2n(Cc3ccc4ccccc4c3)c(-c3ccccc3)c(-c3ccccc3)[n+]2Cc2ccc3ccccc3c2)cc1`: -97.9% (active).
The same measure, in the same setting: the value for `COc1ccc(NC(=O)Cn2c3c(sc2=O)[C@H]2[C@@H](O)[C@@H](O)[C@H](O)[C@@H]2CS3)cc1` was 88.5%; that for `Cc1cc2nc3c4ccccc4n(CCCN(C)C)c3nc2cc1C` was -97.8% (active).
On to `O=S(=O)(Nc1cccc(-n2cnc3cc(-c4ccc(O)cc4)ccc32)c1)C1CC1`, for which the growth was -22.3% (active).
Same read-out and setting: the value for `CN(C)c1ccnc(CNCCSC2(c3ccc(C(F)(F)F)cc3)c3ccccc3C=Cc3ccccc32)c1` was -6.52% (active); that for `CN(C)c1nc(NCCNS(=O)(=O)c2ccc(C3=Nc4c(N)nc(N)nc4NC(c4ccc(C(F)(F)F)cc4)C3)cc2)nc(Nc2ccc(F)cc2)n1` (stereo not drawn) was 31.7%.
The same measure, in the same setting: next, `O=C(NN1C(=O)/C(=C/C=C/c2ccc([N+](=O)[O-])o2)SC1=S)c1ccc(Cl)cc1`: -93.4% (active).
In the case of `COCOc1ccc2c(=O)c(C)c(C(=O)N[C@@H](Cc3ccccc3)C(O)C(=O)NCCc3ccc(OC)cc3)oc2c1` (stereo partly drawn), the growth is 125%.
On the same count and under the same terms, the value for `C#CCOc1cc(N(CC)CC)ccc1C(C(=O)NC(C)(C)C)N(C(=O)C1CCc2cc(F)ccc2O1)c1ccc(Br)cc1` (stereo not drawn) was 98.9%.
Same read-out and setting: next, `Cc1cc2nc3c4ccccc4n(CC4=NCCN4)c3nc2cc1C`: 25.1%; `Cn1cc(-c2nc(N)nnc2-c2c[nH]c3ccc(F)cc23)c2cccnc21`: 7.07% (active); `COc1ccc(N2N=C(c3ccc4c(c3)OCO4)CC2c2cccc(NC(=O)CCNS(=O)(=O)c3ccc(Cl)cc3)c2)cc1` (stereo not drawn): 49.4%.
Same read-out and setting: next, `Cc1nc(Nc2ccccn2)sc1C(=O)CC(SCC(=O)Nc1ccc(Cl)cc1)c1ccccc1F` (stereo not drawn): 16.5%; `Cc1cccc(-c2nc(Nc3ccc(C)c(S(N)(=O)=O)c3)c3ccccc3n2)c1`: 91.5%.
As for `CN(C)CCn1c2ccccc2c2nc3cc(C(F)(F)F)ccc3nc21`, the growth is 44.5%.
Still for that read-out and setting: next, `S=C(Nc1ccccc1)Nc1ccc(OCc2nc3ccccc3[nH]2)cc1`: 27.4%.
